Assay outcomes deposited in PubChem BioAssay by National Center for Advancing Translational Sciences (NCATS).
A selection: hits, their analogues and other compounds. The true share with any hit is near 4.1%.
Sm TGR block – S. mansoni TGR enzyme inhibition; AID 485364; purified TGR, DTNB reduction, TNB absorbance 405 nm; 360,000 tested, 3% active; Potency, µM (titrated, usually from 114 µM), actives largely listed as inhibitors; also: nearly all actives have a fitted effect of over 60% in size
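TGR 20 nM + NADPH 100 uM (dispensed conc.), cpd preinc 15 min RT; start with NADPH (500 uM addition) then DTNB (15 mM addition). Kinetic TNB absorbance, 405 nm filter. Four-parameter Hill fit across titration.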
FMDV antiviral – blocks foot and mouth disease virus; FMDV antiviral cell-based qHTS; Potency, µM (doses to about 57.9 µM), actives largely listed as inhibitors; 410,000 tested, 1.2% active; AID 1159524; calls by dose curve; tested in HEK293T cells; also: read-out not given here; nearly all actives have a fitted effect of over 45% in size
AMA1-RON2 inh – inhibitors of Plasmodium falciparum AMA1-RON2 interaction; AlphaScreen AMA1-biotinylated RON2 peptide binding; AID 720542; 360,000 tested, 0.2% active; Potency, µM (highest dose often 58.2 µM), usual class: inhibitors; also: nearly all actives have a fitted effect of over 45% in size
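AMA1 (3D7) with his tag at 25 nM final met compounds first, then biotinylated RON2 peptide at 25 nM; detection used donor plus acceptor beads, 10 µg/mL apiece, read by AlphaScreen after 30 min at room temperature.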
AmpC inh detg – AmpC beta-lactamase inhibition with detergent present. Potency, µM (top dose mostly 114 µM), usual class: inhibitors. 370,000 tested, 0.041% active. AmpC hydrolysis of nitrocefin, absorbance 480 nm, 0.01% Triton. AID 485294; also: nearly all actives have a fitted effect of over 25% in size
Target sequence (P00811 whole entry, looked up): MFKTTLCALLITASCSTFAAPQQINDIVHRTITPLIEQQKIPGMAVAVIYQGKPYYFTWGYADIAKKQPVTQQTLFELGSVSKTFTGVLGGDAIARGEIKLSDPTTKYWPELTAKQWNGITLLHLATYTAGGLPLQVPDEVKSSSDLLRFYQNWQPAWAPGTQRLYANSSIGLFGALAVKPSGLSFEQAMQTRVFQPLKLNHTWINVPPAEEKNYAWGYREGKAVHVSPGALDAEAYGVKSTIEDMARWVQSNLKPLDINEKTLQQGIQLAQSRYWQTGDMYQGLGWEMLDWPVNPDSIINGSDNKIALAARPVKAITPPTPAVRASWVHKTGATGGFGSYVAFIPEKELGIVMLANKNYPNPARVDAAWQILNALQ
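20 mM phosphate pH 7.0 + 0.01% (detergent screen) or 0.0001% Triton X-100; 5.3 nM AmpC reagent; cpd preinc 15 min RT; nitrocefin (800 uM stock) to start; A480 q20 s × 4 min; Activity was normalised to no-enzyme and no-compound control wells.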
AmpC inh no detg – blocks E. coli AmpC beta-lactamase in detergent-free assay | Potency, µM (titrated, usually from 57.1 µM), most hits filed as inhibitors | 330,000 tested, 0.52% active | AID 485341 | AmpC nitrocefin hydrolysis, absorbance 480 nm, 0.0001% Triton; also: nearly all actives have a fitted effect of over 20% in size
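AmpC (5.3 nM in the dispensed reagent) in 20 mM phosphate pH 7.0 with 0.01% (detergent screen) or 0.0001% Triton X-100 was preincubated with compounds for 15 min at room temperature. Nitrocefin was then added from an 800 uM solution, and hydrolysis was followed at 480 nm.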
A number is an active result; 0 = inactive; ? = inconclusive; - = not tested or not shown; [ ] = dose if it differs, or a comment. Unless noted, calls follow the shape of the dose curve; as a rule, active = well fitted curve in the direction sought with a large enough effect; inconclusive = small, poorly fitted or top-dose-only effect, or another doubt; inactive = no such curve, though single readings can be large; an effect the other way counts as inactive or inconclusive.

SMILES	Sm TGR block	FMDV antiviral	AMA1-RON2 inh	AmpC inh detg	AmpC inh no detg
O=C(CCl)N(CCc1ccccc1)CCc1ccccc1	13µM	28µM	0	0	0
Cc1ccc(Cn2ccnc2SCC(=O)Nc2nc3ccccc3s2)cc1	0	0	-	0	-
CCOc1ccc(CN2CCNC(=O)C2CC(=O)NCc2cc(C)n(C)n2)cc1 (stereo not drawn)	?	0	0	?	0
Cc1ccc(C(=O)Nc2ccc3ncccc3c2)cc1	0	14µM	0	0	0
CCCCNS(=O)(=O)c1cccc(NC(=O)[C@H]2C[C@H](O)[C@@H](CO)O2)c1	-	0	0	-	-
Cn1c(Oc2ccccc2NCc2cc(Br)ccc2O)cc(=O)n(C)c1=O	0	?	0	?	22µM
Fc1ccc(N2CCN(C3=Nc4cccc5cccc3c45)CC2)cc1	0	0	22µM	?	0[11.4 µM]
C/C(CC(=O)Nc1ccc(N(C)C)cc1)=N\NC(=O)c1ccccc1O	45µM	0	0	0	0
Oc1ccc([C@@H]2CNCCc3c2cc(O)c(O)c3Cl)cc1	-	0	-	-	-
COc1ccc(C(C)=O)cc1COC(=O)c1ccc(N)c([N+](=O)[O-])c1	8.9µM	?	0	0	0
Cc1cc(O)c(C(c2ccc(F)cc2)N2CCN(c3ccccc3)CC2)c(=O)n1Cc1ccco1 (stereo not drawn)	10µM	0	-	0	-
CCOc1ccc(-n2ccnc2SCC(=O)Nc2cccc3ccccc23)cc1	0	0	-	0	-
CCN(C(=O)CN(C)S(=O)(=O)c1ccc2c(c1)n(C)c(=O)c(=O)n2C)c1cccc(C)c1	0	0	-	0	-
O=c1cc(N2CCN(c3ccc(F)cc3)CC2)[nH]c(=O)n1Cc1ccc(F)cc1	0	0	0	0	25µM
CC1(C)CC(=O)C(C(C#Cc2ccccc2)C2=C(O)CC(C)(C)CC2=O)=C(O)C1	4µM	0	0	0	0
COc1cc(OC)c(NC(=O)c2sc3nc4n(c(=O)c3c2C)CCCC4)cc1Cl	50µM	0	-	0	-
O=C(O)CSc1cc(NS(=O)(=O)c2cccc([N+](=O)[O-])c2)c2ccccc2c1O	1.78µM	10µM	0	0	0
O=Cc1ccc(-c2ccccc2C(=O)O)o1	0	0	0	0	0
CCCc1ncc(C[n+]2ccccc2C)c(N)n1	44.7µM	0	0	0	0
CC(=O)n1cc(C(C[N+](=O)[O-])SCCN)c2ccccc21 (stereo not drawn)	8.9µM	?	0	0	0
O=C(CSc1nc2c(oc3ccccc32)c(=O)n1-c1ccccc1)Nc1ccc(F)c(Cl)c1	0	0	-	0	-
CN(C)c1ccc(CNC(=O)C2CCN(Cc3cc4ccccc4n3Cc3ccccc3)CC2)cc1	0	0	-	0	-
Cc1c(C(=O)NCCc2cccnc2)cnn1-c1nccc(-c2ccccc2F)n1	-	0	-	-	-
CCOC(=O)CCSc1n[nH]c(=S)s1	17.8µM	0	0	0	0
CN1C(=O)/C(=C\c2ccc(Br)s2)C(=O)NC1=S	3.16µM	31.6µM	0	0	0
SMILES	Sm TGR block	FMDV antiviral	AMA1-RON2 inh	AmpC inh detg	AmpC inh no detg
O=C1CC(C(=O)Nc2ccc(C(=O)N3CCOCC3)cc2)C2(CCCCC2)O1 (stereo not drawn)	0	0	0	0	5µM
Cc1ccc[n+](CC(=O)Nc2c(Cl)cc(Cl)cc2Cl)c1	0	0	0	0	0
O=C1NC(=S)N/C1=C/c1cccc2ccccc12	0	0	0	0	0
CCc1nc2c(OCc3ccccc3C)cccn2c1N(C)C(=O)c1ccco1	-	?	0	-	-
CCS(=O)(=O)c1c([N+](=O)[O-])ncn1C	0.631µM	?	0	?	0
CC1CC(C)CN(c2ccc(C(=O)NCc3ccc4c(c3)OCO4)cc2[N+](=O)[O-])C1 (stereo not drawn)	0	0	?	0	3.2µM
O=C(COC(=O)c1ccc(NS(=O)(=O)c2cccs2)cc1O)Nc1nc2ccccc2s1	0	?	0	0	1.6µM
Cc1c(C(=O)NCc2ccccc2C(F)(F)F)sc(=O)n1Cc1ccc2c(c1)OCO2	-	0	0	-	-
NC(=O)Cn1c(S(=O)(=O)Cc2ccccc2)nc2ccccc21	-	0	0	-	-
Cc1ccc(-c2nc3s/c(=C\c4ccco4)c(=O)n3n2)cc1	?	-	0	?	0
O=C1C(=O)c2ccccc2C(O)=C1c1cccc([N+](=O)[O-])c1	0	40µM	0	0	0
O=C(O)c1cc(/C=C/C(=O)c2cc(F)ccc2O)c2c(c1)COCO2	28µM	?	0	0	0
CC(C)CCNC(=O)C(c1ccc(O)cc1)N(Cc1cccs1)C(=O)C1COc2ccccc2O1 (stereo not drawn)	0	?	0	?	0
O=C(Cn1nc(Cl)nc1Cl)c1ccccc1	0	0	0	0	0
COc1ccc(C(=O)CN2C(=O)N(c3cc(C)cc(C)c3)S(=O)(=O)c3ccccc32)cc1	0	0	-	0	-
O=C(Nc1ccc2oc(-c3cccnc3)nc2c1)c1ccc(Br)cc1	0	0	-	0	-
Cc1cn2c(=O)cc(COC(=O)c3ccc(NC(=O)c4ccc(C(C)(C)C)cc4)cc3)nc2s1	0	0	-	0	-
COc1ccc(/C=C/C2=CC(C)(C)NC(=S)N2)cc1OC	2.8µM	0	0	0	0
O=C(Nc1ccccc1O)c1cc(S(=O)(=O)N2CCOCC2)ccc1Cl	0	0	0	?	0
Cc1ccc(C(=O)Nc2ncc3c(Cl)cccc3n2)cc1	0	10µM	0	0	0
CCCCCCCn1ccc(=N)cc1	0	?	0	0	0
CCOC(=O)c1cc(OC(=O)c2ccccc2C)n(-c2ccccc2)n1	0	0	-	0	-
COC(=O)C1=C(C(=O)OC)C(C(=O)OC)N2C=CC=CC2=C1C(=O)OC (stereo not drawn)	-	0	0	-	-
Cc1cc(N2CCOCC2)ccc1/C=C\[N+](=O)[O-]	20µM	?	0	0	0
Cc1ccc(NC(=O)O/N=C/c2c(C)nn(C(C)(C)C)c2C)cc1Cl	0	0.0126µM	0	0	0
O=C(Nc1ccc(-c2nc3ncccc3o2)cc1)c1ccco1	20µM	0	0	?	0
O=C1CCC2S/C(=C/Nc3ccc(C(F)(F)F)cc3)C(=O)N12 (stereo not drawn)	0	8.91µM	0	0	0
Cc1ccc2cc(CN(CCN3CCOCC3)Cc3nnnn3Cc3ccco3)c(=O)[nH]c2c1C	35µM	0	0	0	0
Cc1ccc(-c2c(C#N)c(N)nc3c2CCCCCC3)o1	0	-	0	0	0
CC1(C)CC(=O)C(N=Nc2ccc(-c3ccccc3)cc2)=C(O)C1	0	0	0	?	0[11.4 µM]
